In the library only some 3.2% were active in any assay of this set; here they are far more common.
Nrf2 block: Nrf2 pathway inhibition; A549 ARE-Fluc reporter, luciferase luminescence, 18-24 h; Potency, µM (doses to about 46 µM), for inactives: at the top dose activity change, negative = inhibition, usual class: inhibitors; 360,000 compounds, 2.1% hits; also: potency is read from the fitted curve at half-maximal effect; % is scaled to controls: 0 for no effect and ±100 for the full control effect; nearly all actives have a fitted effect of over 60% in size
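Nrf2 activity is the BugLite luminescence, read 15 min after reagent at room temperature, following CellTiter-Fluor cytotoxicity readout (30 min, 37C). Compound titrations were applied for 18-24 h to 5000 A549 ARE_Fluc cells/well in 5% FBS OPTI-MEM.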
IL2 activator: activates IL-2 in a cell-based reporter assay | IL-2 activation reporter assay, cell-based qHTS; stimulated with anti-CD3/CD4/CD28 beads; in transgenic mouse T cells | activation, % (series mostly up to about 46 µM) | 360,000 compounds, 0.065% hits | AID 652025; in the data active = activation above about 50%; inconclusive = mostly about 30% to 49%; also: 0% is about no effect
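Readout is EGFP and DsRed signal by fluorescent plate cytometry after 18 h at 37 degrees C. Transgenic mouse T cells (750/well) received compound for 60 min before bead stimulation (anti-CD3, anti-CD4, anti-CD28); memory T cells served as non-tolerant control.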
Nrf2 activator: activates Nrf2 signaling; AREc32 ARE-luciferase reporter (MCF7-derived line), luminescence, 24 h; 410,000 compounds, 0.31% hits; Potency, µM (doses to about 46.1 µM), without a hit: at the highest dose activation, most hits filed as activators; also: potency is read from the fitted curve at half-maximal effect; % of control where 0% means no effect; nearly all actives have a fitted effect of over 65% in size
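Luciferase luminescence (Steady-Glo, 30 min at room temperature) served as the read-out of ARE activation in AREc32 cells treated with compounds for 24 hr at 37 deg C.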
A549 tox: kills or reduces viability of A549 cells in Nrf2 counter-screen; A549 ARE-Fluc cells, CellTiter-Fluor viability, 18-24 h; Potency, µM (series often up to 46 µM), for inactives: at the top dose activity change, negative = cytotoxicity, hits mostly inhibitors; 390,000 compounds, 0.16% hits; also: potency is read from the fitted curve at half-maximal effect; % is scaled to controls: 0 for no effect and ±100 for the full control effect
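A549 ARE_Fluc cells in 5% FBS OPTI-MEM were exposed to compounds in concentration-response for 18-24 h at 37 deg C. Viability was read by CellTiter-Fluor fluorescence (Ex 405/Em 525) after 30 min, before the luciferase read.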
BRCA1 expr up: increases BRCA1 expression; 380,000 compounds, 1.1% hits; Potency, µM (highest dose often 46.1 µM), without a hit: top-dose activation, actives largely listed as activators; MCF7-BRCA1-FFLuc reporter, luminescence, 48 h; response scale: scaled: vehicle 0%, 10 µM genistein 100%; AID 624202; also: potency is read from the fitted curve at half-maximal effect; nearly all actives have a fitted effect of over 80% in size
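Activators of BRCA1 expression were detected as increased firefly luciferase luminescence in engineered MCF7 cells after 48 h compound incubation. Signals were scaled to genistein 10 microM as full activation.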
p53 reactivation: mutant p53 re-activation in reporter cells | H1299 p53-A138V BP100-luciferase reporter, luminescence, 24 h | Potency, µM (top dose mostly 92.2 µM), for the others: at the top dose activity change, positive = activation, most hits filed as activators | 320,000 compounds, 0.063% hits | AID 504706; also: potency is read from the fitted curve at half-maximal effect; % of control where 0% means no effect; nearly all actives have a fitted effect of over 45% in size
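p53-null H1299 cells stably carrying temperature-sensitive p53-A138V and a BP100-luciferase reporter were pinned with compounds (4-point, 1:5 series) and held 24 hrs at 37 deg C. Luminescence was read 10 min after detection reagent.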
Active calls of the source: *; ? = inconclusive; . = no result shown. Unless noted, calls follow the shape of the dose curve; as a rule, active = well fitted curve in the direction sought with a large enough effect; inconclusive = small, poorly fitted or top-dose-only effect, or another doubt; inactive = no such curve, though single readings can be large; an effect the other way counts as inactive or inconclusive.

SMILES | Nrf2 block | IL2 activator | Nrf2 activator | A549 tox | BRCA1 expr up | p53 reactivation
Cc1cc(C)cc(-n2ccn(Cc3ccc(F)cc3)c(=O)c2=O)c1 | 23µM* | . | 1% | 0% | . | .
O=C(NCC1CC1)c1ccc2c3n(nc2c1)-c1ccc(Cl)cc1CO3 | 6% | 0 | 5% | -1% | 2.5µM* | .
O=C(/C=C/C=C/c1ccc2c(c1)OCO2)N1CCCCC1 | ? | 1 | 9% | 3% | 8.9µM* | 2%
Cc1nnc(SCc2cc(=O)n3c(C)cccc3n2)s1 | . | . | 1% | -6% | . | .
Cc1csc2c(N3CCN(C(=S)Nc4ccc(F)cc4F)CC3)ncnc12 | 18µM* | 0 | 1% | -5% | -8% | -1%
CNC(=O)[C@]1(C(F)(F)F)C[C@H](CCC2CCCCC2)CCCO1 | 10% | . | . | -1% | . | .
CC(C)(C)OC(=O)NCCCCCNC(=O)c1[nH]cnc1C(=O)N[C@@H](CCCCNC(=O)OC(C)(C)C)C(=O)OC(C)(C)C | 23µM* | -4 | -1% | -12% | -36% | 0%
CCC(=O)Nc1cc(SCCO)cc([N+](=O)[O-])c1 | ? | -1 | 1% | -1% | 10% | 7%
Cn1ccc2cc(S(=O)(=O)N3CCN(C(=O)Nc4ccccc4F)CC3)ccc21 | . | . | -1% | 5% | 17% | .
CC1Sc2ccc(S(=O)(=O)CCC(=O)N3CCN(c4ccccc4)CC3)cc2NC1=O (configuration not stated) | 8% | -3 | 0% | -3% | -29% | -2%
O=c1c(=Nc2ccccc2O)c(=O)c2ccccc12 | ? | 1 | ? | -5% | 11µM* | 11%
CNc1nc(N/N=C/c2cc3c(cc2[N+](=O)[O-])OCO3)nc(Nc2ccccc2)n1 | 18µM* | -1 | 1% | ? | -88% | -13%
Nc1nnc(-c2cccc([N+](=O)[O-])c2)s1 | -18% | 1 | 3% | -9% | 5% | 9%
CCOC(=O)c1cnc2ccccc2c1Nc1cccc(C(=O)O)c1 | 5% | 80* | 0% | -3% | -6% | 14%
N#Cc1nc(N2CCCCC2)nc(N(c2ccccc2)c2ccccc2)n1 | -5% | . | . | 5% | 15% | .
COc1ccc(Nc2nc(C)c(C(C)=O)s2)cc1 | . | 0 | 18% | . | 13µM* | .
O=C(O)c1ccc(-c2ccc(OS(=O)(=O)c3ccccc3F)cc2)cc1 | ? | -1 | 1% | -8% | 13µM* | 10%
CC(=NNC(=O)c1cccs1)c1ccc2c(c1)OCCO2 | 22% | -1 | 7% | -1% | ? | ?
O=C(Cc1cccs1)NCc1ccc(Cl)cc1Cl | ? | -1 | 0% | 0% | 4µM* | .
Cc1ccc(C)c(N2CCN(C(=O)c3ccc4c(Cl)c5c(nc4c3)CCCC5)CC2)c1 | 0% | . | 1% | 1% | 15% | .
O=C(Cc1ccc(Br)cc1)N1CCCCCC1 | ? | 0 | 0% | 15% | 10µM* | ?
Cc1ccc(NS(=O)(=O)c2ccc(Cl)cc2)cc1C | -20% | . | . | 14% | . | .
CCOc1ccc(NC(=O)c2ccco2)c([N+](=O)[O-])c1 | ? | 0 | 8% | -2% | ? | 4.5µM*
Cc1cc(Br)cn2c(Cc3ccccc3C(F)(F)F)c(-c3cccc(Br)c3)nc12 | . | 0 | 10% | . | 23% | .
Cc1c(-c2ccccc2)n[nH]c1C(=O)NN | 2% | 4 | 1% | -4% | ? | 7%
SMILES | Nrf2 block | IL2 activator | Nrf2 activator | A549 tox | BRCA1 expr up | p53 reactivation
Cc1cc(C)n(C(C)CC(=O)Nc2ccc(C)c(N(C)C)c2)n1 (configuration not stated) | -8% | . | 0% | -5% | . | .
COc1ccc(/C=C/C(=O)Nc2cc(C)on2)cc1 | ? | -1 | 2% | 2% | 4.5µM* | ?
COc1ccc(NS(=O)(=O)c2ccc(-c3coc(C)n3)cc2)cc1 | 16µM* | -1 | 2% | 2% | 0% | 12%
Cc1ccc(Cl)cc1N1CCN(C(=O)c2ccc3c(c2)CCN3S(=O)(=O)c2ccccc2)CC1 | ? | . | 1% | -10% | . | .
Clc1nc(-c2ccccc2)cc(-c2ccccc2)n1 | 11% | 2 | 8.9µM* | 2% | -47% | 11%
Cc1cc2c(s1)c1cnn(Cc3ccc(F)cc3)c(=O)c1n2C | -13% | . | . | -8% | . | .
O=C(NCc1ccco1)Nc1ccc2nsnc2c1 | 4% | -1 | 22µM* | -13% | -25% | ?
Cn1cccc1C(=O)OCC(=O)N1CCc2ccccc2C1 | . | 3 | 0% | . | ? | .
CC(=O)Nc1ccc2nc(-c3cccn3C)[nH]c2c1 | ? | -4 | 7% | 0% | 91% | .
CN(C)c1oc(/C=C/c2ccc(F)cc2)nc1C#N | 23% | . | 20% | -5% | . | .
CN(Cc1ccccc1F)C(=O)c1cccc(NC(=O)CC2SC(N3CCCCC3)=NC2=O)c1 (configuration not stated) | 18µM* | -4 | 4% | -11% | -29% | .
C#CCNC(=O)/C=C/c1ccc(OC)cc1 | ? | 0 | 0% | 1% | 13µM* | ?
COc1cc(-c2nc3ccc(C)cn3c2Nc2ccc(Cl)cc2)ccc1O | -26% | . | -4% | ? | . | .
O=C(NC1CCCCCC1)c1ccc([N+](=O)[O-])s1 | 2.1µM* | 0 | 3% | -4% | -68% | ?
Cc1ccc(NS(=O)(=O)c2cc3c(cc2C)NC(=O)CO3)cc1C | -16% | . | . | 1% | . | .
Cc1cccc(NC(=O)CNc2cc(C)ccc2C)c1 | 18% | -2 | 2% | 1% | 13µM* | 4%
CCOC(=O)CSc1nnc2n(-c3ccccc3)c(=O)c3c4c(sc3n12)CC(C(C)(C)C)CC4 (configuration not stated) | -13% | . | 0% | -7% | . | .
Cc1cccc(NC(=O)CSc2nc(C)c(CC(=O)c3ccc(Br)cc3)c(C)c2C#N)c1C | ? | 1 | 4% | -2% | -26% | -1%
Cc1nn(C)c2c1c(-c1ccccc1)cc(=O)n2Cc1c(F)cccc1Cl | -2% | . | -1% | 20% | . | .
COC(=O)c1ccc(Cn2ncc3c4sc(C)cc4n(C)c3c2=O)cc1 | 10% | . | . | 4% | . | .
Cc1ccccc1NC(=O)c1c(NC(=O)C(F)(F)F)sc2c1CCCCC2 | 2.3µM* | . | -2% | ? | . | .
